Source: PubChem BioAssay (several laboratories)
A selection: hits, their analogues and other compounds. The true share with any hit is near 1.2%.
PrP UTR inh: inhibition of PrP 5' UTR reporter expression | cell-based PrP 5' UTR mRNA reporter, plate reader | inhibition, % (test concentration not listed) | 340,000 compounds, 0.35% hits | AID 488862, 2010; in the data active = inhibition above about 52%
BJeLR viability: MLPCN primary cell-based screen for lethality selective to Ras in HRASV12 cells | 300,000 compounds, 0.17% hits | inhibition, % (test concentration not listed) | BJeLR (HRASV12) viability, CellTiter-Glo ATP luminescence, 48 h; in the data active = inhibition above about 50%
PriA SSB inh: inhibitors of Klebsiella pneumoniae PriA binding to SSB C-terminal tail, primary screen, biochemical, AlphaScreen; PriA–SSB C-terminal tail interaction (Klebsiella pneumoniae); AlphaScreen SSBct-PriA binding, biotinylated peptide; inhibition, % at 33 µM; 430,000 compounds, 0.6% hits; AID 1272365, 2023; in the data active = inhibition mostly above about 37%, no sharp cut-off; inactive = mostly below about 20%
PrPC surface inh: inhibitors of human cell surface prion protein PrPC, primary screen, cell-based, TR-FRET. TR-FRET read-out. Major prion protein (Homo sapiens), P04156. inhibition, % at 13.8 µM. AID 720596, 2013. 370,000 compounds, 0.43% hits; in the data active = inhibition above about 24%
SARS 3CLpro inh: SARS-CoV 3CLpro protease inhibitors, primary screen, biochemical, quenched FRET; Replicase polyprotein 1ab (Severe acute respiratory syndrome coronavirus), P0C6X7; 290,000 compounds, 0.14% hits; AID 1706, 2009; recombinant SARS-CoV 3CLpro, quenched FRET peptide cleavage; inhibition, % at 6 µM; in the data active = inhibition above about 12%
PrPC confirm: confirmation of inhibitors of cell surface human prion protein, confirmation, cell-based, TR-FRET | cell surface PrPC level | 1,500 compounds, 65% hits | AID 743200, 2013 | inhibition, % at 13.8 µM | shares compounds with PrPC surface inh; in the data active = inhibition above about 25%
LD9 cytotox: cytotoxicity in LD9 cells, cytotoxicity control for cell surface PrPc inhibitor project, cell-based, luminescence, high throughput; 1,500 compounds, 29% hits; luminescence viability; inhibition, % at 13.8 µM; shares compounds with PrPC surface inh; in the data active = inhibition above about 9.5%
Large screens that a line does not name were inactive (follow-up assays come after a bar, where shown).

C[C@H]1[C@H](OC(=O)CCC(=O)NCc2ccc(C(=O)O)cc2)O[C@@H]2O[C@@]3(C)CC[C@H]4[C@H](C)CC[C@@H]1C24OO3	none (no result: PrPC surface inh)
Cc1cc(C(=O)CN2C(=O)c3ccccc3S2(=O)=O)c(C)n1-c1ccccc1	none
COc1cc(NS(=O)(=O)c2ccc(C)cc2)c2ncccc2c1	PrPC surface inh 50.9 | PrPC confirm 51.2 | LD9 cytotox 69.1
CSc1ncccc1C(=O)Nc1nc(C(C)(C)C)cs1	PrPC surface inh 27 | PrPC confirm 27 | LD9 cytotox inactive
CCOC(=O)c1c(C)[nH]c(C(=O)OCC(=O)Nc2sccc2C(N)=O)c1C	PrPC surface inh 33 (no result: SARS 3CLpro inh) | PrPC confirm inactive | LD9 cytotox 44
CSCCC(NS(=O)(=O)c1ccc(Oc2ccccc2Cl)cc1)C(=O)O (stereo not given)	none (no result: PrP UTR inh, BJeLR viability, PrPC surface inh, SARS 3CLpro inh)
c1ccc(CCNc2ncnc3ccccc23)cc1	none
Cc1ccc(N(CC(=O)NN=Cc2ccc(OCC(N)=O)cc2)S(C)(=O)=O)cc1Cl	none (no result: PrP UTR inh, BJeLR viability, PrPC surface inh, SARS 3CLpro inh)
CCCNC(=O)c1cc(Cl)c(NC(=O)C2=C(C)OCCS2)cc1OC	PrPC surface inh 26 | PrPC confirm 32 | LD9 cytotox inactive
CCOC(=O)C(C)Sc1nc(-c2ccccc2)nc2ccc(F)cc12 (stereo not given)	none
CC(=NS(=O)(=O)c1ccc(C)cc1)NC(=S)Nc1ccc(C)cc1	none (no result: PrP UTR inh, BJeLR viability, PrPC surface inh, SARS 3CLpro inh)
Cc1ccc(NC(=O)c2ccc(Nc3c([N+](=O)[O-])cc([N+](=O)[O-])cc3[N+](=O)[O-])cc2)cc1	PrPC surface inh 25 | PrPC confirm inactive | LD9 cytotox 37
O=C(NCc1cccnc1)c1sc2ccccc2c1Cl	none
O=C(c1ccc2nsnc2c1)N1CCC2(CC1)OCCS2	none (no result: PrP UTR inh, BJeLR viability, PrPC surface inh, SARS 3CLpro inh)
Cc1ccc(C(C)C)c(OCc2nc3ccccc3n2Cc2ccccc2F)c1	none (no result: PrP UTR inh, BJeLR viability, PrPC surface inh, SARS 3CLpro inh)
CSc1ccccc1C(=O)Nc1cccc(-c2cnc3n2CCC3)c1	none (no result: PrP UTR inh, BJeLR viability, PrPC surface inh, SARS 3CLpro inh)
CCN(CC)C(=O)Cn1cc(C(=O)C(=O)N2CCc3ccccc32)c2ccccc21	PrPC surface inh 53 | PrPC confirm inactive | LD9 cytotox inactive
O=C(Nc1cnn(Cc2ccc(F)cc2)c1)c1cc(-c2ccc(F)cc2)on1	none (no result: PrP UTR inh, BJeLR viability, PrPC surface inh, SARS 3CLpro inh)
Cc1ccc(S(=O)(=O)N(C)C)cc1NC(=O)c1cncc(Br)c1	PrPC surface inh 27.4 | PrPC confirm inactive | LD9 cytotox inactive
O=c1[nH]c(=O)n(Cc2ccco2)c2c1C(C(F)(F)F)(C(F)(F)F)N=C(Cc1ccccc1)N2	PrPC surface inh 56 | PrPC confirm 47 | LD9 cytotox inactive
CCCCCCn1c(=O)n2n(c1=O)C[C@]1(OC(=O)Nc3cccs3)CN(S(=O)(=O)c3ccc(C)cc3)C[C@]1(O)C2	PrPC surface inh 24.8 (no result: PrP UTR inh, BJeLR viability, PriA SSB inh, SARS 3CLpro inh) | PrPC confirm inactive | LD9 cytotox inactive
CC1C(OC(=O)CCC(=O)NC(C)(C)CO)O[C@H]2OC3(C)CC[C@H]4[C@H](C)CCC1C24OO3 (stereo not given in full)	PrPC surface inh 32.7 | PrPC confirm 33.0 | LD9 cytotox 19.3
Cc1cccc(Nc2ncnc3ccc(Br)cc23)c1	PrPC surface inh 26 | PrPC confirm 31 | LD9 cytotox inactive
CC(=NNC(=O)c1ccccc1OCc1ccc(F)cc1)c1ccccn1	none (no result: PrP UTR inh, BJeLR viability, PrPC surface inh, SARS 3CLpro inh)
Cc1ccn2c(=O)nc(SCc3cccc(C(F)(F)F)c3)nc2c1	none
CC(=O)c1ccc(OCc2cc(C(=O)N(C)Cc3nc4c(C)cccc4[nH]3)no2)cc1	PrPC surface inh 27 | PrPC confirm 26 | LD9 cytotox inactive
CCOCCCNC(=O)c1cc(Cl)c(NC(=O)C2=C(C)OCCS2)cc1OC	none
O=[N+]([O-])c1ccc(N2CCN(CC3CCCCC3)CC2)cc1	PrPC surface inh 50.7 | PrPC confirm inactive | LD9 cytotox inactive
CCOc1ccc(-c2ccc(=O)n(Cc3nc(-c4cc(OC)c(OC)c(OC)c4)no3)n2)cc1	none (no result: PrP UTR inh, BJeLR viability, PrPC surface inh, SARS 3CLpro inh)
NC(=O)c1ccc(N=Nc2c(O)c3ccccc3[nH]c2=O)cc1	none (no result: PrP UTR inh, PriA SSB inh, PrPC surface inh)
COc1ccc(C(=O)Nc2ccc3c(c2)N(C(=O)c2cccs2)CC3)c(OC)c1OC	none (no result: PrP UTR inh, BJeLR viability, PrPC surface inh, SARS 3CLpro inh)
Cc1cc(S(=O)(=O)NCCCn2ccnc2)cc([N+](=O)[O-])c1C	none (no result: PrP UTR inh, BJeLR viability, PrPC surface inh, SARS 3CLpro inh)
CCOc1ccc(CNC(=O)c2ccc(-n3ccc(C)n3)nc2)cc1	none (no result: PrP UTR inh, BJeLR viability, PrPC surface inh, SARS 3CLpro inh)
Cc1c(C(=O)NCc2cccnc2)sc2nc(-c3ccccc3)cn12	PrPC surface inh 28.1 | PrPC confirm inactive | LD9 cytotox inactive
Cc1ccc2c(Cl)c(C(=O)NCc3cccnc3)sc2c1	PrPC surface inh 28.8 | PrPC confirm 43.0 | LD9 cytotox inactive
CN(C(=O)COC(=O)c1ccccc1Nc1ccccc1)c1c(N)n(Cc2ccccc2)c(=O)[nH]c1=O	PrPC surface inh 29 (no result: SARS 3CLpro inh) | PrPC confirm 38 | LD9 cytotox inactive
CC(C)CC(NC(=O)CCCNC(=O)CCC(=O)OC1O[C@H]2OC3(C)CC[C@H]4[C@H](C)CCC(C1C)C24OO3)C(=O)O (stereo not given in full)	PrPC surface inh 28.0 | PrPC confirm 37.8 | LD9 cytotox 19.6
O=c1c2cnn(CCO)c2ncn1Cc1ccc(Cl)c(Cl)c1	none (no result: PrP UTR inh, BJeLR viability, PrPC surface inh, SARS 3CLpro inh)
COc1ccc(Cl)c2sc(NC(=O)CS(=O)(=O)c3ccc(F)cc3)nc12	none (no result: PrP UTR inh, BJeLR viability, PrPC surface inh, SARS 3CLpro inh)
O=C(NCc1cccs1)Nc1ccccc1Cc1nc(-c2ccco2)no1	none (no result: PrP UTR inh, BJeLR viability, PrPC surface inh, SARS 3CLpro inh)
COc1ccccc1N1CCN(c2nc3ccccc3nc2C(C#N)C(=O)OC(C)C)CC1 (stereo not given)	PrPC surface inh 25.3 | PrPC confirm inactive | LD9 cytotox inactive
COc1ccc2[nH]c(C(=O)N/N=C/c3ccc(O)cc3O)cc2c1	PrPC surface inh 31.7 (no result: PriA SSB inh) | PrPC confirm 40.3 | LD9 cytotox 18.9
O=c1nc(SCc2cccc(C(F)(F)F)c2)nc2ccccn12	PrPC surface inh 34.0 | PrPC confirm inactive | LD9 cytotox inactive
CCOC(=O)CSc1nc(-c2ccccc2)nc2ccc(F)cc12	PrPC surface inh 26.1 | PrPC confirm 104.6 | LD9 cytotox inactive
O=C1OCc2ccccc21	none (no result: PrP UTR inh, BJeLR viability, PrPC surface inh, SARS 3CLpro inh)
Cn1cnc(S(=O)(=O)N2CCO[C@H](c3ccccc3)C2)c1	none (no result: PrP UTR inh, BJeLR viability, PrPC surface inh, SARS 3CLpro inh)
O=C(O)c1cc(-c2cccnc2)nc2ccc(Br)cc12	PrPC surface inh 44.8 (no result: BJeLR viability) | PrPC confirm 61.2 | LD9 cytotox inactive
COc1ccc(NC(=O)CCc2csc(NC(=O)c3ccc[nH]c3=O)n2)cc1OC	none (no result: PrP UTR inh, BJeLR viability, PrPC surface inh, SARS 3CLpro inh)
C=CC#CC[N+]1(CC#Cc2ccccc2)CCOCC1	PriA SSB inh 53.6, PrPC surface inh 38.2 | PrPC confirm 43.9 | LD9 cytotox inactive
COC(=O)C1CCN(C(=O)c2cc(-c3ccc(Cl)s3)nc3ccccc23)CC1	PrPC surface inh 35.7 (no result: BJeLR viability, SARS 3CLpro inh) | PrPC confirm 33.3 | LD9 cytotox 27.3
COc1ccc(Cn2c(-c3ccccc3C)nc3c(c(=O)c4ccccc4n3C)c2=O)cc1	PrPC surface inh 53 (no result: SARS 3CLpro inh) | PrPC confirm inactive | LD9 cytotox inactive
COc1ccc(OC)c(Nc2ccnc3ccc(Cl)cc23)c1	none (no result: PrP UTR inh, BJeLR viability, PrPC surface inh, SARS 3CLpro inh)
